An excerpt weighted towards active compounds, which were near 2.3% of everything screened.
Abeta yeast res = qHTS for compounds that reverse cellular toxicity of Amyloid beta (A-beta) peptide in yeast: Primary Screen; yeast expressing A-beta42, growth rescue, OD600, 48 h; response scale: 0% DMSO, 100% iron-clioquinol control; Potency, µM (series often up to 46.1 µM), actives largely listed as activators; 410,000 compounds, 0.063% hits; further: potency means the concentration at half of the fitted maximal effect; nearly all actives have a fitted effect of over 55% in size
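Yeast A-beta toxicity model in growth medium with pinned compounds, 48 h at 30 C; growth read as absorbance at 600 nm. Normalized to FeCl3/clioquinol equimolar mix (positive) and DMSO (negative).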
aSyn rescue = qHTS of alpha-syn Inhibitors | 370,000 compounds, 0.14% hits | Potency, µM (highest dose often 46.1 µM), for inactives: at the top dose growth rescue (activation), actives largely listed as activators | Yeast expressing alpha-synuclein, growth rescue, BacTiter-Glo, 24 h | AID 652106, 2013; further: potency means the concentration at half of the fitted maximal effect; % of control where 0% means no effect; nearly all actives have a fitted effect of over 65% in size
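Readout is rescue of growth in alpha-synuclein-expressing yeast, so inhibitors of toxicity appear as activators. Growth after 24 hr at 30 deg C in galactose medium is quantified by luminescence.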
MmCpn inh = Inhibitors of TCP-1 ring complex (TRiC) of Methanococcus maripaludis (MmCpn): qHTS; Chaperonin Mm-Cpn (Methanococcus maripaludis); purified Mm-Cpn ATPase, ADP Transcreener TR-FRET; Potency, µM (series often up to 76.9 µM), for inactives: top-dose activity, negative = inhibition, usual class: inhibitors; 330,000 compounds, 0.031% hits; further: potency means the concentration at half of the fitted maximal effect; on the % scale 0 is the no-effect control and ±100 the full control effect; nearly all actives have a fitted effect of over 80% in size
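Measured: ADP formation by purified Mm-CPN. Conditions: 25 nM protein, 10 uM ATP, Tris pH 7.4 with Mg2+, K+ and DTT, 37°C for 30 min. Detection: Transcreener HTRF after 30 min at room temperature.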
TDP43 rescue = qHTS of TDP-43 Inhibitors; TDP-43 expressing yeast growth rescue, BacTiter-Glo, 24 h; Potency, µM (doses to about 46.1 µM), inactives show top-dose growth rescue (activation), hits mostly activators; 410,000 compounds, 1.8% hits; further: potency means the concentration at half of the fitted maximal effect; % of control where 0% means no effect; nearly all actives have a fitted effect of over 50% in size
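Readout is BacTiter-Glo luminescence of cell growth, so inhibitors register as activators. TDP-43-expressing yeast at OD600=0.02 in galactose medium, after raffinose pregrowth to mid-log, were incubated with compound for 24 hr at 30 deg C.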
CCT modulator = High-Throughput Screening for Modulators of Cytosolic Chaperonin Activity | activity change, % (no concentration beside the values), hits read low | AID 651819, 2012 | purified chaperonin ATPase assay, HTRF ADP detection, 30 min | 360,000 compounds, 0.3% hits; in the data active means activity change below about -30%; further: on the % scale 0 is the no-effect control and ±100 the full control effect
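First, chaperonin was dispensed at 40 nM or 20 nM final depending on batch activity. Next, compounds were pinned at 76 uM and ATP added at 10 uM. After 30 min at 37 °C, ADP detection reagents ran 30 min at ambient temperature.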
FUS yeast rescue = qHTS for Suppressors of FUS Proteinopathy: Primary screen using FUS-linked yeast assay; S. cerevisiae FUS-expressing, growth rescue, OD600, 24 h; 390,000 compounds, 0.24% hits; Potency, µM (highest dose often 76.6 µM), usual class: activators;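 further: potency means the concentration at half of the fitted maximal effect; plate controls were DMSO vehicle for no effect and reference control for full effect; nearly all actives have a fitted effect of over 55% in size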
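Absorbance at 600 nm, taken 24hr after compound addition, measured rescue of FUS-yeast growth at 30C. Induction used 2% galactose with seeding at OD 0.005. Controls: CP55940 from 92uM final, DMSO only.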
Active calls of the source: *; i = inactive; ? = inconclusive; · = no result given; [ ] = dose if it differs, or a comment. Unless noted, the call rests on the fitted dose curve; in most records, active means well fitted curve in the direction sought with a large enough effect; inconclusive means small, poorly fitted or top-dose-only effect, or another doubt; inactive means no such curve, though single readings can be large; an effect the other way counts as inactive or inconclusive.

SMILES	Abeta yeast res	aSyn rescue	MmCpn inh	TDP43 rescue	CCT modulator	FUS yeast rescue
O=C(COc1ccccc1C(=O)Nc1ccccc1)Nc1ccc(-c2ccccc2)cc1	·	1.9%	·	·	·	·
CC(C)(C)OC(=O)N1CCN(c2nc(-c3cccs3)nc3ccccc23)CC1	·	2.9%	·	·	·	·
O=C(Cc1ccccc1)NCCn1ccc2ccccc21	i	-2.2%	-4.9%	?	0.3	i
O=C(c1cc(COc2ccc(F)cc2Cl)on1)N1CCN(C2CCCCC2)C(=O)C1	i	20.4%	0.8%	20µM*	0.7	·
Cc1onc(-c2ccccc2)c1C(=O)N1CCCN2C(=O)c3ccccc3C21 (configuration not stated)	i	-4.1%	-1.1%	6.9%	2.2	i
O=C(NCCCN1CCOCC1)C(=O)NCC1OCCN1S(=O)(=O)c1ccc(Cl)cc1 (configuration not stated)	i	3.4%	·	8.0%	-33.5*	i
NC1C(N)C(N)C1N (configuration not stated)	·	1.6%	·	·	·	·
O=[N+]([O-])c1ccc(/C=N/Nc2nc(N3CCCCCC3)nc(N3CCCCCC3)n2)o1	i	0.5%	-0.6%	22.4µM*	1.1	?
Cc1ccc(C(=O)NCCSCc2ccc(Cl)cc2Cl)cc1[N+](=O)[O-]	?	12.7%	1.3%	9.9%	-0.9	?
Cc1nn(C)c(C)c1/C=C/C(=O)c1ccc(Cl)cc1Cl	i	10.5%	0.6%	25.1µM*	-4.3	i
O=C1CC(c2cccc(O)c2)Oc2ccccc21 (configuration not stated)	i	11.5%	0.5%	?	-0.8	·
CCc1ccc(OCC(=O)Nc2ccc3c(c2)COC3=O)cc1	i	4.9%	0.7%	12.6µM*	0.1	i
CCCCN(C)CCCNC(=O)Cn1ncc2c3ccccc3n(Cc3cc(C)ccc3C)c2c1=O	i	·	·	0.1%	·	i
O=C(CSc1nc(O)cc(=O)n1-c1ccccc1)Nc1ccc(Br)cn1	i	6.3%	-3.2%	·	2.9	28.2µM*
Cc1ccc(CSC2=Nc3ccccc3C3=NC(CCC(=O)NCCc4ccccc4)C(=O)N23)cc1 (configuration not stated)	i	·	·	31.6µM*	·	i
Cc1nn2c(-c3ccco3)ccnc2c1-c1ccc(F)cc1	i	·	·	0.0%	·	i
CCc1nc2ccccc2c(=O)n1/N=C/c1ccc(Cl)cc1	i	2.1%	·	16.0%	-32.7*	i
CCOC(=O)Cn1c(=O)n(CC(=O)OCC)c2ccccc21	i	-4.4%	3.5%	11.9%	-3.9	i
CCC(=O)Nc1ccc(SC#N)cc1C	i	8.0%	-2.7%	11.2µM*	3.7	i
O=C1CN(C(=O)c2ccc(S(=O)(=O)N3CCCCC3)cc2)C(c2ccc(F)cc2)c2cc(Br)ccc2N1 (configuration not stated)	i	·	·	10.0%	·	17.8µM*
O=C(NCCc1csc2nc(-c3ccc(F)cc3)nn12)c1ccco1	i	·	·	0.0%[9.22 µM]	·	i
CC(NC(=O)COC(=O)C1CCN(c2ccc(C(F)(F)F)cn2)CC1)c1ccccc1 (configuration not stated)	i	27.3%	·	-3.9%	-0.5	i
CC(=O)Nc1ccc(S[C@@H](CCN2CC[C@H](C(C)(C)C)CCC2=O)c2ccccc2)cc1	i	7.1%	-2.0%	26.6%	-36.1*	?
COc1ccc2nc(Cl)cc(Cl)c2c1	i	-6.9%	-0.6%	7.6%	-2.6	i
Cc1ccc(S(=O)(=O)NCC2Cc3ccccc3N2S(=O)(=O)c2ccc(C)cc2)cc1 (configuration not stated)	·	·	·	·	·	i
SMILES	Abeta yeast res	aSyn rescue	MmCpn inh	TDP43 rescue	CCT modulator	FUS yeast rescue
S=C(Nc1ccc(Cl)c(Cl)c1)Nc1nnc(-c2ccncc2)s1	·	·	·	·	·	i
COCCN=c1scc(-c2ccccc2)n1/N=C/c1c[nH]c2ccccc12	i	1.7%	0.7%	11.2µM*	-1.5	i
Cc1ccc(C(=O)Oc2ccc(Cl)c3cccnc23)cc1[N+](=O)[O-]	i	-48.0%	-1.5%	?	0.2	·
CCN(C(=O)COC(=O)c1c2c(nc3ccccc13)/C(=C/c1ccccc1)CC(C)C2)C1CCS(=O)(=O)C1 (configuration not stated)	i	12.9%	-8.3%	14.1µM*	0.6	·
CCCCCCC(=O)c1c(C)[nH]c(C(=O)OCC)c1C	i	-3.3%	-1.7%	10µM*	-1.0	i
Cc1ccc(S(=O)(=O)c2ccc(Cl)cc2)cc1S(N)(=O)=O	i	-5.0%	1.1%	14.0%	-71.1*	i
COc1ccccc1NC(=O)c1nc(SCc2ccccc2F)ncc1Cl	·	0.3%	·	·	·	·
CCOC(=O)NCc1ccc(Cl)c(Cl)c1	i	7.6%	-0.6%	17.8µM*	0.0	i
O=C(NCCc1csc(-c2cccnc2)n1)c1c(F)cccc1F	i	-0.7%	-0.4%	1.1%	-1.7	i
Cc1csc(NC(=O)CCCc2cccs2)n1	i	-2.7%	3.7%	12.7%[9.22 µM]	-3.0	i
CCOC(=O)N1CCc2c(sc3c2c(=O)n(CCc2ccccc2)c(=O)n3CC(=O)Nc2ccc(C)cc2)C1	i	·	·	1.8%	·	i
CC1CCc2cc(F)cc3c2N1C(=O)C(C(=O)Nc1cnccn1)C3=O (configuration not stated)	·	8.4%	·	·	·	·
COc1ccc(S(=O)(=O)Nc2cccc3c2O[C@H](CN(C)Cc2ccc(-c4ccccc4)cc2)[C@@H](C)CN([C@H](C)CO)C3=O)cc1	i	-1.0%	0.2%	-0.6%	-1.5	25.1µM*
Cc1ccc(S(=O)(=O)N2CCCC2C(=O)N2CCN(c3ccccc3)CC2)cc1C (configuration not stated)	·	·	·	·	·	i
CC(C)C(=O)Nc1ccc2nc(SCC(=O)N3CCc4ccccc43)sc2c1	i	·	·	-1.5%	·	i
CCOc1ccc(CNC(=O)c2cc3cc(S(=O)(=O)N4CCCCC4)ccc3n2C)cc1	i	·	·	17.8%	·	?
Cc1csc(NC(=O)CCCSc2nc3ccccc3s2)n1	i	7.6%	-2.3%	?	1.4	i
COc1ccc(CN(C)C(=S)Nc2ccc(Cl)cc2)cc1	11.2µM*	-17.8%	4.0%	11.6%	-2.0	i
C1=CN2CC=Cc3cc(/C=C/c4ccnc5ccccc45)cc(c32)C1	·	-20.9%	·	·	·	·
COc1cccc(CNc2ccccc2O)c1OCc1ccccc1F	i	-0.4%	-0.5%	-7.8%	-5.9	20µM*
CNc1nc(Oc2ccc3sc(C)nc3c2)c2sccc2n1	i	8.3%	·	20µM*	-2.0	i
O=C(O/N=C(\c1ccccc1)c1ccncc1)c1ccccc1Cl	i	?	2.1%	3.98µM*	-2.1	i

Screens (PubChem BioAssay)
